Active and inactive are the calls of the source.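 Rule for the calls: active = RAM network inhibition above 8.4% in each of two replicates, 3 SD over the compound average; inconclusive = above 8.4% inhibition in only one replicate; inactive = 8.4% inhibition or less in each replicate.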
Assay: RAM signaling pathway blockade in yeast – S. cerevisiae, Pdr1DBD-CYC8 efflux-inhibited sensitized strain, primary screen (AID 1298);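 note: 0% = DMSO untreated cells without growth and 100% = 10 µM 1-NA-PP1 full growth; higher means more yeast growth rescued from 5-FOA killing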
Settings: S. cerevisiae cbk1-as DSE1-URA3 strain, 5-FOA growth OD615, 2 d; at 50 µM; hits give high values

Row | SMILES | RAM network inhibition
1 | CC(=O)Nc1sc(C)c(C)c1CN1CCN(S(=O)(=O)c2ccccc2)CC1 | 1.74% (inactive)
2 | CC(C)CC(=O)Nc1ccc(C(=O)COc2ccc(-c3nnco3)cc2)cc1 | 2.46% (inactive)
3 | C=CCSC1=N/C(=C\c2ccc(C)o2)C(=O)S1 | 2.06% (inactive)
4 | Cc1ccc(-c2nn3c(C)nnc3s2)cc1NC(=O)c1ccco1 | 1.06% (inactive)
5 | CCN(CC)P1(=O)OC(c2cc(OC)c(OC)c(OC)c2)=Nc2c1c(C)nn2-c1ccccc1 (centres undefined) | 2.4% (inactive)
6 | CCc1ccc(NC(=O)c2ccc3c(c2)C(=O)N(Cc2ccco2)C3=O)cc1 | 1.5% (inactive)
7 | CSC1=NCCN1C(=O)c1ccc(Br)o1 | 7.19% (inactive)
8 | COc1ccccc1NC(=O)C1C2C=CC3(CN(Cc4cccnc4)C(=O)C13)O2 (centres undefined) | -0.51% (inactive)
9 | Cn1c(Cn2c(=O)sc3ccccc32)nnc1SCC(=O)NCc1ccccc1Cl | 3.96% (inactive)
10 | CCN1C(=O)c2ccccc2S(=O)c2ccc(C(=O)N3CCCC3)cc21 (centres undefined) | -1.72% (inactive)
11 | Cc1ccccc1CSc1nnc(Cn2c(=O)sc3ccccc32)n1C | 6.66% (inactive)
12 | O=C(NCc1ccccn1)C1CC(=O)N(C2CCCC2)C1 (centres undefined) | 2.33% (inactive)
13 | COc1ccccc1NC(=O)C1=C(C)NC(=O)NC1c1cccc(OC)c1OC (centres undefined) | 3.58% (inactive)
14 | CCOC(=O)C1CCCN(C(=O)c2cn(CC)c3ccc(S(=O)(=O)N(C)C)cc3c2=O)C1 (centres undefined) | 0.1% (inactive)
15 | CCCOC(=O)CSC1=C(C#N)C(c2ccccc2Cl)CC(=O)N1 (centres undefined) | 2.16% (inactive)
16 | COc1ccc(S(=O)(=O)Cc2ccc(C(=O)N3CCCC3)o2)cc1 | 4.21% (inactive)
17 | CC(C)n1c(CCCO)nc2ccccc21 | 0.19% (inactive)
18 | Cn1c(SCc2nc3ccccc3[nH]2)nnc1-c1cccnc1 | 5.38% (inactive)
19 | O=C(NC1CCCCC1)C1CCN(S(=O)(=O)c2cccc3cccnc23)CC1 | 1.34% (inactive)
20 | Cc1cc(OCc2ccc(F)cc2)nc(-c2ccccc2O)n1 | 2.72% (inactive)

Row | SMILES | RAM network inhibition
21 | CCC(=O)N=c1sc2cc(F)cc(F)c2n1C | 3.13% (inactive)
22 | CCOc1ccc(C2CC(=O)NC(SC)=C2C#N)cc1 (centres undefined) | 6.38% (inactive)
23 | COc1cc(OC)cc(-c2cc3nc(C)c(CCC(=O)O)c(C)n3n2)c1 | 1.56% (inactive)
24 | COc1ccc(C2C=C(c3ccc(C)c(C)c3)Nc3ncnn32)c(OC)c1OC (centres undefined) | -1.46% (inactive)
25 | CC(CCc1ccccc1)NC(=O)CSc1nnnn1C (centres undefined) | 4.5% (inactive)
26 | CCN(CCNC(=O)C1CCN(c2nnc(-n3cccc3)s2)CC1)c1ccccc1 | 8.71% (inactive)
27 | O=C(c1cnn2ccccc12)N(Cc1ccco1)C1CCCC1 | 1.62% (inactive)
28 | CC(=O)Nc1nnc(C)s1 | 1.53% (inactive)
29 | CCOCCCNC(=O)c1cccs1 | 0.76% (inactive)
30 | CCc1nnc(NC(=O)CSc2nnc(Cc3cccn3C)n2C)s1 | 1.19% (inactive)
31 | NC(=O)CSc1nnc(Cn2c(=O)sc3ccccc32)n1-c1ccccc1 | 2.47% (inactive)
32 | CCSc1nnc(NC(=O)C(C)C)s1 | 0.89% (inactive)
33 | Cc1ccc2oc3c(c(=O)c2c1)C(c1cccc(Cl)c1)N(CCCN1CCOCC1)C3=O (centres undefined) | 2.4% (inactive)
34 | O=S(=O)(NC1CCCCC1)c1cccc(-c2nnc(-c3ccccc3)o2)c1 | 3.44% (inactive)
35 | COc1ccc(CN2CCNC(=O)C2CC(=O)O)cc1OC (centres undefined) | -0.52% (inactive)
36 | COc1ccc2c(Cl)c(C(=O)NC3CCS(=O)(=O)C3)sc2c1 (centres undefined) | 1.43% (inactive)
37 | O=C(Cn1cc2c(n1)CCCCC2)NCc1ccccn1 | 4.15% (inactive)
38 | Cn1cccc1Cc1nnc(SCC(=O)NC2CCCCC2)n1CCc1ccccc1 | 8.9% (inactive)
39 | CCc1ccc(C2CC(c3ccccc3)Nc3nc(N)nn32)cc1 (centres undefined) | 5.98% (inactive)

Reference: PubChem BioAssay
